# Results reported in the supplement of paper PMC6411743.
# ± gives the standard deviation of the averaged measurements. About 6,500 targets were measured; listed, in parts, are those with the largest changes and a random draw of the rest.
# Tests used:
# Assay in all cases: NP40-soluble protein abundance relative to vehicle (solubility fold change) (ratio); higher = more soluble protein in presence of ATP
# [1] = target: T1, UniProt O95983|O95983-2|K7EIE8
# T1 sequence (whole entry): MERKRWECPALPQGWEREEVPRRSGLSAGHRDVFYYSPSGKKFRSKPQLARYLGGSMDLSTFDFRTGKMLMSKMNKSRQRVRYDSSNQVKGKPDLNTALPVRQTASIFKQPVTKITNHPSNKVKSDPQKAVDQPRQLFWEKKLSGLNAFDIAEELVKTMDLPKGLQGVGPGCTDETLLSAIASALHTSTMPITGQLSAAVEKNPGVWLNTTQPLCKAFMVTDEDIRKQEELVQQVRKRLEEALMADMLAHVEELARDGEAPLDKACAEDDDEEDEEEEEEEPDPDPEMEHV
# Procedure, shortened: (§1)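 Each value is a fold change relative to the detergent-processed vehicle, calculated per replicate from vsn-normalised intensities. Jurkat crude lysate received eight concentrations (0.1 to 10 mM) for 10 min at room temperature and 3 min at 37 °C, then was solubilised in 0.8% NP40 with benzonase (60 min, 4 °C). The ultracentrifuged supernatant was TMT-labelled and run by LC-MS/MS in three independent experiments.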
# UniProt P11177|P11177-2 = target: T2, UniProt P11177|P11177-2
# T2 sequence (whole entry): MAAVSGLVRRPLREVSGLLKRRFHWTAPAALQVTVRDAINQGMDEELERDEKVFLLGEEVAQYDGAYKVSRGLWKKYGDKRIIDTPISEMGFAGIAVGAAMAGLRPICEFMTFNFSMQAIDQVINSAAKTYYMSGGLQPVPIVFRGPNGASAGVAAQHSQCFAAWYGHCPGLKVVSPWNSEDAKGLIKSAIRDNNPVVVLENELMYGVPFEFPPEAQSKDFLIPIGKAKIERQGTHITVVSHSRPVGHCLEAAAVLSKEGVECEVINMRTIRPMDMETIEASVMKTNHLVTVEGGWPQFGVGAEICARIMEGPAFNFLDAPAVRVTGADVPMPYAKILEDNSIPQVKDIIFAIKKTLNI
# Procedure, shortened: as §1
# [2] = target: T3, UniProt P29728-2|A0A087X0V5|P29728
# T3 sequence (whole entry): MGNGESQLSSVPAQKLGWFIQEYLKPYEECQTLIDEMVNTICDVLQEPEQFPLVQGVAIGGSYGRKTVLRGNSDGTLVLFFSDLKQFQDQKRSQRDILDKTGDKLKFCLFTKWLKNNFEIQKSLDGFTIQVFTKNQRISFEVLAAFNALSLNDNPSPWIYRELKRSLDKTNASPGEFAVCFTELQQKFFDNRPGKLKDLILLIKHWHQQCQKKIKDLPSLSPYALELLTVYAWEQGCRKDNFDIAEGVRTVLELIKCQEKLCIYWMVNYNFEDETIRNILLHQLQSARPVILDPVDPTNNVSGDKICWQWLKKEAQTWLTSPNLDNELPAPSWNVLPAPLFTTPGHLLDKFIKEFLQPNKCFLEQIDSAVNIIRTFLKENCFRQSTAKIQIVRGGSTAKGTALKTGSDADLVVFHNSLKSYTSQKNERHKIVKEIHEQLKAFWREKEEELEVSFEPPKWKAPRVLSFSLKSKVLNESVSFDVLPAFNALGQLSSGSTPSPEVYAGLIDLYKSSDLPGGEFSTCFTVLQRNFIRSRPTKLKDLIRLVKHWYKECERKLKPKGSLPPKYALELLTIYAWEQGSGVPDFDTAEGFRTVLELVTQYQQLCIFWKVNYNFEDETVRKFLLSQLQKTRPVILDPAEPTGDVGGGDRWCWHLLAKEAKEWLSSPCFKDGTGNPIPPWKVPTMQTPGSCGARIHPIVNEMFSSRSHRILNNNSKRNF
# Procedure, shortened: as §1
# [3] = target: T4, UniProt P52594|P52594-2|P52594-3|P52594-4
# T4 sequence (whole entry): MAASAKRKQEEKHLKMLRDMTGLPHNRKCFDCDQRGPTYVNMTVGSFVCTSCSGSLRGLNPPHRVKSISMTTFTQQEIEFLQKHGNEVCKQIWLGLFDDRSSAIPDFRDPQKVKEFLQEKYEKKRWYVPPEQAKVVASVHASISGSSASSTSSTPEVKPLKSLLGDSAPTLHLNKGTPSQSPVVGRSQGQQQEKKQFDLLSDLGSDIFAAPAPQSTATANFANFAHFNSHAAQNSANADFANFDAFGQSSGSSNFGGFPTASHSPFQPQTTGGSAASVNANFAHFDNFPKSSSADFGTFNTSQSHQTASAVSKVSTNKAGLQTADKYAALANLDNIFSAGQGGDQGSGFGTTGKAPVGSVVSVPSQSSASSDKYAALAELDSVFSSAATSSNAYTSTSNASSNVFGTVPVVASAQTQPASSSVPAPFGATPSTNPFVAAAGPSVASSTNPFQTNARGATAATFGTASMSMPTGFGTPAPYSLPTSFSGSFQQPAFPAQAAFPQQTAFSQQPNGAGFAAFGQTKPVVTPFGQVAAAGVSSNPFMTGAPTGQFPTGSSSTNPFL
# Procedure, shortened: as §1
# UniProt P52757|P52757-9 = target: T5, UniProt P52757|P52757-9
# T5 sequence (whole entry): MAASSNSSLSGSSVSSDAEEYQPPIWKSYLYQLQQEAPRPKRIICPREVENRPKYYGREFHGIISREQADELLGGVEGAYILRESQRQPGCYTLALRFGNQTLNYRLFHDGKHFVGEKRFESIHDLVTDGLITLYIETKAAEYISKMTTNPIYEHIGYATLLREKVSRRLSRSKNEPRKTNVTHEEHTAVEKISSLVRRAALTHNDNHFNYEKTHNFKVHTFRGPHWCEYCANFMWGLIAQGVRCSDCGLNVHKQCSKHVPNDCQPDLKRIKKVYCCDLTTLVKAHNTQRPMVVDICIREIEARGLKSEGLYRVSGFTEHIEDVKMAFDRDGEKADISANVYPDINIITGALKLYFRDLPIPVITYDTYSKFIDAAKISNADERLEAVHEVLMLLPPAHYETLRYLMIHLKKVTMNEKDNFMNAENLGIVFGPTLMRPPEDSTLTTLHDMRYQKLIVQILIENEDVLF
# Procedure, shortened: as §1
# UniProt Q02040 = target: T6, UniProt Q02040
# T6 sequence (whole entry): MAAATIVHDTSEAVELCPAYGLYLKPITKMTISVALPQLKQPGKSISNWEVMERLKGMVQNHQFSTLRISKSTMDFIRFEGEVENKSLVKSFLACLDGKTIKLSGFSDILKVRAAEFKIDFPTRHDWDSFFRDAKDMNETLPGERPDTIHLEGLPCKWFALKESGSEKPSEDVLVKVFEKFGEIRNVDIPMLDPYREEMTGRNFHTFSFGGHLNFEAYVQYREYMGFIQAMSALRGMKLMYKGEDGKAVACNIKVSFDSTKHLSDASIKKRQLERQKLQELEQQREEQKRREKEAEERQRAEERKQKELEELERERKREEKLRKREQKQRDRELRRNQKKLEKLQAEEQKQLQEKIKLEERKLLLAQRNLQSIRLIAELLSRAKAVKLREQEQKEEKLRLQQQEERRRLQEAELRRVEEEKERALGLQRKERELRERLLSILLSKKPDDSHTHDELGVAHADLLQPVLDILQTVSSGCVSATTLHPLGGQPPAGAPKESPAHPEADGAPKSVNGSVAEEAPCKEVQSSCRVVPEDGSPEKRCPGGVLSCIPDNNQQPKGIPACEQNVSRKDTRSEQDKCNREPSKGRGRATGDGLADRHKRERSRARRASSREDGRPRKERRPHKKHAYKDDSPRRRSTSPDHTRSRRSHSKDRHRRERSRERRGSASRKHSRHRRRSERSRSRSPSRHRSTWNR
# Procedure, shortened: as §1
# YWHAZ = target: T7, YWHAZ (UniProt P63104)
# T7 sequence (whole entry): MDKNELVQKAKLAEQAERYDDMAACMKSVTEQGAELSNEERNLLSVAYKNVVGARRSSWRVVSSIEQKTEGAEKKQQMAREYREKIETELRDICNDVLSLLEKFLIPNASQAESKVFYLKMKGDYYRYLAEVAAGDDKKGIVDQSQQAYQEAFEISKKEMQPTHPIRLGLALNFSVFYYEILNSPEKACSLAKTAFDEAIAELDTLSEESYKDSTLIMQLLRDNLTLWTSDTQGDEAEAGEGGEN
# Procedure, shortened: as §1
smiles,measurement,setting,value
Nc1ncnc2c1ncn2[C@@H]1O[C@H](COP(=O)(O)OP(=O)(O)OP(=O)(O)O)[C@@H](O)[C@H]1O [adenosine triphosphate],NP40-soluble protein abundance,[1]; concentration: 6mM,1.02 ± 0.16
same,NP40-soluble protein abundance,[1]; concentration: 8mM,1.01 ± 0.065
same,NP40-soluble protein abundance,[1]; concentration: 10mM,0.92 ± 0.082
same,NP40-soluble protein abundance,UniProt P11177|P11177-2; concentration: 1mM,1.14 ± 0.069
same,NP40-soluble protein abundance,UniProt P11177|P11177-2; concentration: 2mM,1.04 ± 0.041
same,NP40-soluble protein abundance,UniProt P11177|P11177-2; concentration: 4mM,1 ± 0.05
same,NP40-soluble protein abundance,UniProt P11177|P11177-2; concentration: 6mM,1.02 ± 0.18
same,NP40-soluble protein abundance,UniProt P11177|P11177-2; concentration: 8mM,1.05 ± 0.14
same,NP40-soluble protein abundance,UniProt P11177|P11177-2; concentration: 10mM,1.02 ± 0.12
same,NP40-soluble protein abundance,[2]; concentration: 1mM,1.73 ± 0.11
same,NP40-soluble protein abundance,[2]; concentration: 2mM,1.65 ± 0.019
same,NP40-soluble protein abundance,[2]; concentration: 4mM,1.7 ± 0.046
same,NP40-soluble protein abundance,[2]; concentration: 6mM,1.55 ± 0.12
same,NP40-soluble protein abundance,[2]; concentration: 8mM,1.74 ± 0.042
same,NP40-soluble protein abundance,[2]; concentration: 10mM,1.68 ± 0.047
same,NP40-soluble protein abundance,[3]; concentration: 1mM,0.945 ± 0.033
same,NP40-soluble protein abundance,[3]; concentration: 2mM,0.961 ± 0.012
same,NP40-soluble protein abundance,[3]; concentration: 4mM,0.963 ± 0.019
same,NP40-soluble protein abundance,[3]; concentration: 6mM,0.987 ± 0.037
same,NP40-soluble protein abundance,[3]; concentration: 8mM,0.93 ± 0.052
same,NP40-soluble protein abundance,[3]; concentration: 10mM,0.918 ± 0.033
same,NP40-soluble protein abundance,UniProt P52757|P52757-9; concentration: 1mM,0.952 ± 0.13
same,NP40-soluble protein abundance,UniProt P52757|P52757-9; concentration: 2mM,0.971 ± 0.14
same,NP40-soluble protein abundance,UniProt P52757|P52757-9; concentration: 4mM,1 ± 0.23
same,NP40-soluble protein abundance,UniProt P52757|P52757-9; concentration: 6mM,0.948 ± 0.094
same,NP40-soluble protein abundance,UniProt P52757|P52757-9; concentration: 8mM,0.989 ± 0.091
same,NP40-soluble protein abundance,UniProt P52757|P52757-9; concentration: 10mM,0.983 ± 0.12
same,NP40-soluble protein abundance,UniProt Q02040; concentration: 1mM,1.4 ± 0.24
same,NP40-soluble protein abundance,UniProt Q02040; concentration: 2mM,1.56 ± 0.34
same,NP40-soluble protein abundance,UniProt Q02040; concentration: 4mM,1.8 ± 0.45
same,NP40-soluble protein abundance,UniProt Q02040; concentration: 6mM,2.02 ± 0.41
same,NP40-soluble protein abundance,UniProt Q02040; concentration: 8mM,2.19 ± 0.54
same,NP40-soluble protein abundance,UniProt Q02040; concentration: 10mM,2.43 ± 0.62
same,NP40-soluble protein abundance,YWHAZ; concentration: 1mM,0.892 ± 0.2
same,NP40-soluble protein abundance,YWHAZ; concentration: 2mM,0.94 ± 0.045
same,NP40-soluble protein abundance,YWHAZ; concentration: 4mM,0.896 ± 0.025
same,NP40-soluble protein abundance,YWHAZ; concentration: 6mM,0.918 ± 0.17
same,NP40-soluble protein abundance,YWHAZ; concentration: 8mM,0.8927 ± 0.0068
same,NP40-soluble protein abundance,YWHAZ; concentration: 10mM,0.819 ± 0.066
